The source of these data is PubChem BioAssay (NCATS).

Assay [1] has as its system CRL-7250. As to the kind of experiment: Cytotoxic Profiling of Annotated Libraries Using Quantitative High-Throughput Screening (AID 1296008). Also: potency is read from the fitted curve at half-maximal effect. As to max response: % is scaled to controls: 0 for no effect and ±100 for the full control effect. As to conditions: Five cell lines viability, CellTiter-Glo ATP luminescence, 48-72 h; max response: hits give low values. Put shortly:
(§1)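 Compounds were pin-transferred onto cells and incubated 48 or 72 hr at 37 degree Celsius, 95% humidity. CellTiter-Glo was added, plates sat 10 min at room temperature, then ATP-coupled luminescence was imaged as the viability read-out.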
A general note: Cellular ATP, detected with luciferase, serves as a proxy for viable cell number.

For assay [2], the system named is HEK293. The description is as above. Conditions: Five cell lines viability, CellTiter-Glo ATP luminescence, 48-72 h; max response: hits give low values. Put shortly:
as §1

Assay [3] relates to HaCat. Described as above. As to conditions: Five cell lines viability, CellTiter-Glo ATP luminescence, 48-72 h; max response: hits give low values. In short, it runs like this: as §1
Assay [4] deals with KB-3-1. The assay is described as above. Conditions: Five cell lines viability, CellTiter-Glo ATP luminescence, 48-72 h; max response: hits give low values. In short, it runs like this: as §1
The subject of assay [5] is NIH3T3. The description is as above. As to conditions: Five cell lines viability, CellTiter-Glo ATP luminescence, 48-72 h; max response: hits give low values. Put shortly:
as §1

Assay [6] deals with HACAT. As to the kind of experiment: qHTS assay to identify novel small-molecules to repurpose for Merkel cell carcinoma treatment (AID 1296009). As to activity change, negative = cytotoxicity: % is scaled to controls: 0 for no effect and ±100 for the full control effect. Conditions: MCC and control cell lines, CellTiter-Glo viability, 72 h; at 44.8 µM (top of the series) unless noted. Put shortly:
(§2)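 qHTS format: cells treated with library compounds in DMSO across 8 (NPC) or 11 (MIPE) concentrations. Readout after 72 hr at 37 degree celsius was CellTiter-Glo luminescence.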

The subject of assay [7] is MCC-13. Described as above. Conditions: MCC and control cell lines, CellTiter-Glo viability, 72 h; series mostly up to 46 µM. Put shortly:
as §2

Assay [8] relates to HEK293T. Described as above. As to conditions: MCC and control cell lines, CellTiter-Glo viability, 72 h; at 44.8 µM (top of the series) unless noted. Put shortly:
as §2

Assay [9] relates to W2. As to the kind of experiment: qHTS profiling for inhibitors of Plasmodium falciparum proliferation (AID 504749). Also: potency is read from the fitted curve at half-maximal effect. As to conditions: P. falciparum in erythrocytes, SYBR Green DNA, 72 h; series mostly up to 28.7 µM. In short, it runs like this: (§3)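 Parasite proliferation within erythrocytes, 72 h exposure. Endpoint: SYBR Green I fluorescence after overnight lysis at room temperature. Controls: 0.29 uM artemisinin, DMSO.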

Assay [10] concerns TAB165. The description is as above. Conditions: P. falciparum in erythrocytes, SYBR Green DNA, 72 h; series mostly up to 28.7 µM. Put shortly: as §3

Each structure is given as a SMILES string. Values joined by “and” are separate entries in the source; they are usually repeats but may differ in a detail not shown here. Identical values can stand only once. Results filed as inconclusive are left out. Some compounds were tested as several samples or in several runs, with calls that do not always agree. Values without a mark were called inactive. Active and inactive are the calls of the source. Calls follow the shape of the dose curve; as a rule, active = well fitted inhibition curve with a large enough effect; inconclusive = small, poorly fitted or top-dose-only effect; inactive = flat fitted curve, though single readings scatter.
Also: nearly all actives have a fitted effect of over 60% in size.

As for `CS(=O)(=O)c1ccc([C@@H](O)[C@@H](CF)NC(=O)C(Cl)Cl)cc1`, the max response in assay [1] is -8.92%; in assay [3], 3.4%; in [4], -19.8%; in [5], -3.77% and 0.419%. For the same compound, the call in [1], in assay [3] and in assay [6] was inactive. Further, the Potency in [2] is 2.99 µM (active). Also, in assay [7], the Potency entry was “inactive”.
With `CC(C)(C(=O)O)c1ccc(C(O)CCCN2CCC(C(O)(c3ccccc3)c3ccccc3)CC2)cc1` (stereo not given), the max response in assay [1] is -9.99%; in assay [2] it was 4.11%; in [4], -2.58% and -5.29%. Further, the compound was classed as inactive in assay [1], in [2], in assay [3], in [5], in [6] and in assay [8]. The Potency entry in [7] was “inactive”.
For `CCOC(CN1CCN(CC(C)C(=O)c2ccccc2)CC1)c1ccccc1` (stereo not given), the Potency in [9] was 10.7 µM (active). Moreover, the max response is -5.72% in assay [1]; -4.15% in assay [2]; -8.79% in assay [3]; 0.981% and -11.3% in assay [4]; -6.68% in [5]. Also, the outcome in assay [3] and in assay [5] was inactive. Also, the outcome in [6] was “inactive [at 17.4 µM]”. Also, the Potency result in [7] was “inactive”.
With `CCCCN1CCCC[C@H]1C(=O)Nc1c(C)cccc1C`, the Potency entry in assay [10] and in [7] was “inactive” each time. The Potency in assay [9] is 6.75 µM (active). In addition, the max response in [1] is 2.72% and -2.26%; in [2], -17.3% and -9.85%; in [3] it was -56.1%; in assay [4], 2.43%; in [5], -0.105% and -0.406%. Moreover, the call in [4] was inactive.
Regarding `CCCCc1ncc(/C=C(\Cc2cccs2)C(=O)O)n1Cc1ccc(C(=O)O)cc1`, the Potency result in assay [10], in [9] and in assay [7] was “inactive” each time. In addition, the max response in [1] is 0.696%; in assay [2], 1.61% and 1.3%; in assay [3], -8.96%; in assay [4] it was -5.45% and 6.97%; in assay [5], -1.7%. In addition, in assay [1], the compound was classed as inactive.
With `C[C@@H](O)[C@H](N)C(=O)O`, the max response is -2.34% in assay [1], 1.86% in [4] and -1.06% in assay [5]. In addition, the result in assay [2] and in assay [3] was inactive. The outcome in assay [6] and in assay [8] was “inactive [at 17.4 µM]” in each case. Moreover, the Potency result in [7] was “inactive”.
In the case of `Cc1cc(C(C#N)c2ccc(Cl)cc2)c(Cl)cc1NC(=O)c1cc(I)cc(I)c1O` (stereo not given), the Potency entry in assay [10] and in assay [7] was “inactive” throughout. Moreover, the max response is -2.5% in [1], -12.9% in [2], -17.7% in [3] and -5.52% in [5]. Besides, the call in [1], in assay [3], in assay [5] and in assay [6] was inactive. In [2], the Potency was 23.7 µM (active).
For `CC(O)COc1ccccc1` (stereo not given), the Potency entry in assay [10], in assay [9] and in assay [7] was “inactive” each time. For the same compound, the max response in [1] was 2.21%; in assay [4] it was 5.08%; in assay [5], -1.73%. The compound was classed as inactive in assay [2], in assay [3], in assay [6] and in assay [8].
In the case of `C[C@@H]1CC[C@@]2(OC1)O[C@H]1C[C@H]3[C@@H]4CC[C@H]5C[C@@H](O)CC[C@]5(C)[C@H]4CC(=O)[C@]3(C)[C@H]1[C@@H]2C`, the compound was classed as inactive in assay [1], in assay [2], in [3] and in [5]. Also, the max response in assay [4] was 1.37%. The outcome in [6] and in assay [8] was “inactive [at 4.96 µM]” each time. The activity change, negative = cytotoxicity in [7] was -5.49% [at 4.84 µM].
Consider `CCCOC(=O)c1ccccc1`, for which the Potency result in [10], in assay [9] and in assay [7] was “inactive” each time. Moreover, the values for the max response in assay [1], in assay [4] and in assay [5] were -5.05%, -10.8% and 2.42%, respectively. In addition, the result in assay [2], in [3], in assay [6] and in assay [8] was inactive.
Regarding `C=CCn1c(=O)n([C@@H]2O[C@H](CO)[C@@H](O)[C@H]2O)c2nc(N)[nH]c(=O)c21`, the max response in assay [1] was -6.63%; in [4] it was 17%; in [5], 4.38%. The compound was classed as inactive in assay [2], in [3], in assay [6] and in assay [8]. The Potency result in assay [7] is “inactive”.
On to `C[C@H](N)[C@H](O)c1cccc(O)c1`, for which the Potency entry in assay [10], in assay [9] and in assay [7] was “inactive” throughout. In addition, the max response in assay [1] was -3.27%; in assay [4] it was 1.71%; in assay [5] it was 1.91%. In addition, the call in [2], in assay [3], in assay [6] and in assay [8] was inactive.
For `CCCCC(CC)COC(=O)c1ccccc1O` (stereo not given), the Potency result in assay [10], in assay [9] and in [7] was “inactive” throughout. For the same compound, the values for the max response in [1] and in assay [4] were -6.25% and -6.97%, respectively. In addition, the result in [2], in assay [3], in [5], in [6] and in assay [8] was inactive.
Regarding `Nc1ccc(S(=O)(=O)NC(=O)c2ccccc2)cc1`, the Potency result in assay [10], in assay [9] and in assay [7] was “inactive” each time. The max response in assay [1] is -4.44%; in assay [4], 18.9%; in assay [5], -0.704%. Further, the outcome in [2], in assay [3], in [6] and in [8] was inactive.
Turning to `CN(N=O)C(=O)N[C@@H]1[C@@H](O)[C@H](O)[C@@H](CO)O[C@@H]1O`, the outcome in assay [1], in [2], in [3], in [5], in [6] and in assay [8] was inactive. For the same compound, the max response in assay [4] was 28.6%. Also, in [7], the Potency entry was “inactive”.
Regarding `CC1(C)CO[C@@H](CC(=O)O)CN1`, the Potency entry in assay [10], in [9] and in assay [7] was “inactive” each time. The result in assay [1], in [2], in assay [3], in assay [6] and in assay [8] was inactive. Moreover, the max response is 9.26% in assay [4] and -2.92% in assay [5].
